The values below come from PMC7862700, “An all-to-all approach to the identification of sequence-specific readers for epigenetic DNA modifications on cytosine”.

Holding throughout (experiment): DAPPL (digital affinity profiling via proximity ligation, sequencing); 10 mM Tris-HCl pH 7.5, 50 mM NaCl, 1 mM DTT, 4% glycerol, room temperature, 30 min; GST-TFs on glutathione beads, 16-mer random dsDNA library, 0.1% formaldehyde crosslink after washing; high values mean tight binding
One experiment concerns the target T1, FEV (Homo sapiens, UniProt Q99581 1-238).
T1 sequence: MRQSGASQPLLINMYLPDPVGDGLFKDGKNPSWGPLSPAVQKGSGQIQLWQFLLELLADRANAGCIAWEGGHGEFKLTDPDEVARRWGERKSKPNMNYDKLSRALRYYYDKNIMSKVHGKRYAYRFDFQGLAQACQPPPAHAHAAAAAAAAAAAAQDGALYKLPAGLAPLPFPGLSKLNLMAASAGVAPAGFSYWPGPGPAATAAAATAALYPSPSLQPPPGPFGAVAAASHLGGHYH
Conditions: protein: recombinant; tags: N-terminal GST; dsDNA, one strand shown. In short, it runs like this: (§1)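 Pools of DNA-barcoded human transcription factors, expressed in yeast as GST fusions on glutathione beads and combined with a tag-only sample, were incubated with 200 nmole of a 16-mer random double-stranded DNA library. Incubation took 30 min at room temperature in Tris/NaCl/DTT/glycerol buffer and was followed by washing, 0.1% formaldehyde crosslinking, proximity ligation (BsaI/T4 ligase, 1 h, 37 °C), PCR amplification and sequencing on an Illumina NextSeq500. Binding signal is the ratio of a hexamer's read frequency for a factor to its frequency for the tag-only sample.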

In another experiment the target is ETV5 (Homo sapiens, UniProt P41161 1-510). Conditions: protein: recombinant; tags: N-terminal GST; dsDNA, one strand shown. An outline of the steps: as §1
Sequence of ETV5 (P41161 whole entry): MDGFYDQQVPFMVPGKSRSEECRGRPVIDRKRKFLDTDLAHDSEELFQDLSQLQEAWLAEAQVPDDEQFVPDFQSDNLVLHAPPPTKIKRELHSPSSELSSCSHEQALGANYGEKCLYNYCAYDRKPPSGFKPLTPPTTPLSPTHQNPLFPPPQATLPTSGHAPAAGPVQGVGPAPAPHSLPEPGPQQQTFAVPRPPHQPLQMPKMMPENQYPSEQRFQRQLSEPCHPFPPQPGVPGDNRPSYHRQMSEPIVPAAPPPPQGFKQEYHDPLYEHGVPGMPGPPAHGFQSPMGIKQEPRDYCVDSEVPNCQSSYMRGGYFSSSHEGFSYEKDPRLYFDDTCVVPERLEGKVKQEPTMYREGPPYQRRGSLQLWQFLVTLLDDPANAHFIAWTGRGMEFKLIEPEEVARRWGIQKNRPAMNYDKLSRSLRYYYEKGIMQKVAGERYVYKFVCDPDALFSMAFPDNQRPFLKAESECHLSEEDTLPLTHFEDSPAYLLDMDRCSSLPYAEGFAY
A further experiment addresses HSF1 (Homo sapiens, UniProt Q00613 1-529). Particulars: protein: recombinant; tags: N-terminal GST; chain copies: 3; dsDNA, one strand shown. In short, it runs like this:
as §1

A further experiment has as its target T2, SPIC (Homo sapiens, UniProt Q8N5J4 1-248).
T2 sequence: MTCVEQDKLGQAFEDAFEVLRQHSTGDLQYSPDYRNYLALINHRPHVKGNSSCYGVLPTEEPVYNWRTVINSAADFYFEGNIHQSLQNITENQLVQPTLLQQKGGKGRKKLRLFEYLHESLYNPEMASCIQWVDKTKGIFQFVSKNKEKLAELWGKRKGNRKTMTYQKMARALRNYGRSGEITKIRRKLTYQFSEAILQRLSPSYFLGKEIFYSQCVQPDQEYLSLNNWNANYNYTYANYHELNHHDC
Conditions: protein: recombinant; tags: N-terminal GST; dsDNA, one strand shown. In short, it runs like this:
as §1

For the next experiment, the target named is ELF4 (Homo sapiens, UniProt Q99607 1-663). Particulars: protein: recombinant; tags: N-terminal GST; dsDNA, one strand shown. An outline of the steps:
as §1

For the next experiment, the target named is T3, ELK4 (Homo sapiens, UniProt P28324-2 1-405).
T3 sequence: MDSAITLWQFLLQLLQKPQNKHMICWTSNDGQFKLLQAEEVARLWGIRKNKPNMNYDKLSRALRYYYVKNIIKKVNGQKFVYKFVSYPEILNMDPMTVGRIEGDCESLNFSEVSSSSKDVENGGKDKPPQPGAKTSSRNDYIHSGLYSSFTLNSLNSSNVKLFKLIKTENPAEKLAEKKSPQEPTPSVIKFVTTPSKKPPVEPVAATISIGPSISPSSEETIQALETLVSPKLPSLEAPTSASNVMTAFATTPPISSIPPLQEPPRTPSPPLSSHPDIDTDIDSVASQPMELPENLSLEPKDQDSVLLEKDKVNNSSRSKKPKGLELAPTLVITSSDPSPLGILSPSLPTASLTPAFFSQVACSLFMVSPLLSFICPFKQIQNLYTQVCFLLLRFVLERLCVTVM
Particulars: protein: recombinant; tags: N-terminal GST; dsDNA, one strand shown. In short, it runs like this: as §1

The target of another experiment is T4, ETV2 (Homo sapiens, UniProt O00321 1-342).
T4 sequence: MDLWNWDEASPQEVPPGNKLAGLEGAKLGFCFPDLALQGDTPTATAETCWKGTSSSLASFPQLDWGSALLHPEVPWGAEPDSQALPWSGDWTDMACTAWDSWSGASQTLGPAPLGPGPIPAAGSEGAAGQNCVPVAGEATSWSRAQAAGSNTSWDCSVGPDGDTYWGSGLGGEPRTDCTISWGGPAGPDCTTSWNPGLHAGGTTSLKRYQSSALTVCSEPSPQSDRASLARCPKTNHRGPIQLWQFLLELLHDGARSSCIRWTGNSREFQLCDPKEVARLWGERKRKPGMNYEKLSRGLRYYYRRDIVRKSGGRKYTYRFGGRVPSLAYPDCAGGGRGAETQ
Particulars: protein: recombinant; tags: N-terminal GST; dsDNA, one strand shown. An outline of the steps: as §1

The target in a further experiment is T5, ELF3 (Homo sapiens, UniProt P78545 1-371).
T5 sequence: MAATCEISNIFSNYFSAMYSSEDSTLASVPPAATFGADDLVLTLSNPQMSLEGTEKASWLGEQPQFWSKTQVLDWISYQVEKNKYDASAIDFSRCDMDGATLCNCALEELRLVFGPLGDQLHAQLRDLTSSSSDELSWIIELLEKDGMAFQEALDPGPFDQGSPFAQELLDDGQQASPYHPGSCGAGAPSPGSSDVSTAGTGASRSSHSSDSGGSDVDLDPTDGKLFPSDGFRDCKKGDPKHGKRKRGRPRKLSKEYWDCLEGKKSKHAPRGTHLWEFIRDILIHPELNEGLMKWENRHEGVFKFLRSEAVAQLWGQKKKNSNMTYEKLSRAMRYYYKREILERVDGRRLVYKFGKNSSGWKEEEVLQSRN
Particulars: protein: recombinant; tags: N-terminal GST; dsDNA, one strand shown. In short, it runs like this:
as §1

In another experiment the target is CRX (Homo sapiens, UniProt O43186 1-299). Particulars: protein: recombinant; tags: N-terminal GST; dsDNA, one strand shown. An outline of the steps: as §1
Sequence of CRX (O43186 whole entry): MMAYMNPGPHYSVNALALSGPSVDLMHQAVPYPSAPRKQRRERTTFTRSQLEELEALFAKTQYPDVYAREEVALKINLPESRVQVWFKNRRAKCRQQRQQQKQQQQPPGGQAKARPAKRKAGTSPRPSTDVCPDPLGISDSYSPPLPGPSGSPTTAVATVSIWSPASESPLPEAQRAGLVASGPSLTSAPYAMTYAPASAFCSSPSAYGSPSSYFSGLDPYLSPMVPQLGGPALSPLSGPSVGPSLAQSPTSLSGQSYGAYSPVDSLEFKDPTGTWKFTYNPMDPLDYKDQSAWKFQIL
The target in the next experiment is ETV1 (Homo sapiens, UniProt P50549 1-477). Conditions: protein: recombinant; tags: N-terminal GST; dsDNA, one strand shown. An outline of the steps:
as §1

The next experiment has as its target T6, ERF (Homo sapiens, UniProt P50548 1-548).
T6 sequence: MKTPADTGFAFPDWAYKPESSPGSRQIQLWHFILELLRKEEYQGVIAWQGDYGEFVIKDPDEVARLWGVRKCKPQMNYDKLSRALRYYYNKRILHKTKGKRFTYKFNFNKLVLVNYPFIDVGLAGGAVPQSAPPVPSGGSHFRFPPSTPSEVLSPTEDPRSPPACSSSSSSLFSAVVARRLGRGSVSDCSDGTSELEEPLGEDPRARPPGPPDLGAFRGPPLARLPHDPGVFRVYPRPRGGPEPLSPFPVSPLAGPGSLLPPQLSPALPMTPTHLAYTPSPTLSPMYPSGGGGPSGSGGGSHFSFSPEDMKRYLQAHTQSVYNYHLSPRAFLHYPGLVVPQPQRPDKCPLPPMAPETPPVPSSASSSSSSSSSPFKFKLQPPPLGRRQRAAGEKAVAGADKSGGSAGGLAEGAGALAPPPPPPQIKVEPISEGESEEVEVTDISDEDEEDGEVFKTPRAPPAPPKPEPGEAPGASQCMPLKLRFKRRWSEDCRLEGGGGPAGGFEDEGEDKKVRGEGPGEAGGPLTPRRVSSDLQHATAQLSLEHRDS
Conditions: protein: recombinant; tags: N-terminal GST; dsDNA, one strand shown. An outline of the steps:
as §1

The next experiment deals with T7, ETV3L (Homo sapiens, UniProt Q6ZN32 1-361).
T7 sequence: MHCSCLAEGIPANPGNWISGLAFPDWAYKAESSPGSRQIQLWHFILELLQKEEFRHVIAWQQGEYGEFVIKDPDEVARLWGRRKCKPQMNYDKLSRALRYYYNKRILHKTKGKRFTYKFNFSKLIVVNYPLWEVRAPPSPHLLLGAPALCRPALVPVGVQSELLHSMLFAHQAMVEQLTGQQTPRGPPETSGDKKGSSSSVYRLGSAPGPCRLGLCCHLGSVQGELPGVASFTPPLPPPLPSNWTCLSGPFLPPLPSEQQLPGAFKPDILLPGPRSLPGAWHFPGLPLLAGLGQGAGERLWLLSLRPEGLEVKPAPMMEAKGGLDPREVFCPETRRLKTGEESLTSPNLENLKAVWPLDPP
Particulars: protein: recombinant; tags: N-terminal GST; dsDNA, one strand shown. In short, it runs like this:
as §1

For another experiment, the target named is T8, ETS2 (Homo sapiens, UniProt P15036 1-469).
T8 sequence: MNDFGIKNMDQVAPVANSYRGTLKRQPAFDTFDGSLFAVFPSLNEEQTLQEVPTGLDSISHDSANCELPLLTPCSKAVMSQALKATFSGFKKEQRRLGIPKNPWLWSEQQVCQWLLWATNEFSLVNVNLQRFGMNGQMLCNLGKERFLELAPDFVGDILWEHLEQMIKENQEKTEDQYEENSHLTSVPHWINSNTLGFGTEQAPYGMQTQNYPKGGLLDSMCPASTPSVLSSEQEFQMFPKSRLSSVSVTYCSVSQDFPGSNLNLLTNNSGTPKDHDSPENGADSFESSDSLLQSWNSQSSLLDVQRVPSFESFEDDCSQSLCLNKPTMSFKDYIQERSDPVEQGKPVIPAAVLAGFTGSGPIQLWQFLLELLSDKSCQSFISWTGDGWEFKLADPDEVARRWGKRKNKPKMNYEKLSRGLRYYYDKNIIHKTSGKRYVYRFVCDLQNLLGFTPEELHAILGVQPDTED
Conditions: protein: recombinant; tags: N-terminal GST; dsDNA, one strand shown. In short, it runs like this:
as §1

The target in the next experiment is T9, SPDEF (Homo sapiens, UniProt O95238 1-335).
T9 sequence: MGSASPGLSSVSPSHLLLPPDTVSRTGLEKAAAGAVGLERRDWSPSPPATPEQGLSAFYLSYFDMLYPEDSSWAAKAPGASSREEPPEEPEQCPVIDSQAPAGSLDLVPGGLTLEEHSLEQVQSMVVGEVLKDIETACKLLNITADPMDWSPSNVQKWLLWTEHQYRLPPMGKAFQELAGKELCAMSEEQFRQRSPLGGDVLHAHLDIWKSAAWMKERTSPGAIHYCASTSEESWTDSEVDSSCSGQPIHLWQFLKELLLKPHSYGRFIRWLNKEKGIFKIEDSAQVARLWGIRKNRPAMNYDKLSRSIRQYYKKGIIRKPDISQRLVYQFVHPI
Conditions: protein: recombinant; tags: N-terminal GST; dsDNA, one strand shown. An outline of the steps:
as §1

Another experiment deals with T10, ETV7 (Homo sapiens, UniProt Q9Y603 1-341).
T10 sequence: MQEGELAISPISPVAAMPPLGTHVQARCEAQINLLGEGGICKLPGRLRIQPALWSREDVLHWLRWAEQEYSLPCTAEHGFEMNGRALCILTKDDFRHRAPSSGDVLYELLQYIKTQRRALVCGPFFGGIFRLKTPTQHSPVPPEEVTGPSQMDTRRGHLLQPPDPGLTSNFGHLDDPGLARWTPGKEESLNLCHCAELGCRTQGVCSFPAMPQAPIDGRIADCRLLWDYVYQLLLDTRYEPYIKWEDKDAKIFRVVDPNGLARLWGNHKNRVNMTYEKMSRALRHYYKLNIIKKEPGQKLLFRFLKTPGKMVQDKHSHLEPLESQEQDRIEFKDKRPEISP
Particulars: protein: recombinant; tags: N-terminal GST; dsDNA, one strand shown. In short, it runs like this:
as §1

For a further experiment, the target named is T11, ELF5 (Homo sapiens, UniProt Q9UKW6-2 1-255).
T11 sequence: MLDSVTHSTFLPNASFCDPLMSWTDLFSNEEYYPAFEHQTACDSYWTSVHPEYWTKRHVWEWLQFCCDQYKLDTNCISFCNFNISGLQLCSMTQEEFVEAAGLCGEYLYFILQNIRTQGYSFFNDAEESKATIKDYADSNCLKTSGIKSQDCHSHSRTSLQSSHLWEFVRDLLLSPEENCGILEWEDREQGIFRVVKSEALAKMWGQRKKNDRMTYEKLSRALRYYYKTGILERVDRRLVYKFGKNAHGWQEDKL
Conditions: protein: recombinant; tags: N-terminal GST; dsDNA, one strand shown. An outline of the steps:
as §1

In a further experiment the target is T12, ETV3 (Homo sapiens, UniProt P41162-2 1-143).
T12 sequence: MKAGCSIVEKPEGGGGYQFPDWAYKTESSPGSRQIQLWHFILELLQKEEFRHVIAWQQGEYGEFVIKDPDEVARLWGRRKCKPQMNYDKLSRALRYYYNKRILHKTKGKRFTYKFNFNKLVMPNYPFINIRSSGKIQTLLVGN
Particulars: protein: recombinant; tags: N-terminal GST; dsDNA, one strand shown. An outline of the steps:
as §1

In another experiment the target is ETV6 (Homo sapiens, UniProt P41212 1-452). Conditions: protein: recombinant; tags: N-terminal GST; dsDNA, one strand shown. In short, it runs like this: as §1
Sequence of ETV6 (P41212 whole entry): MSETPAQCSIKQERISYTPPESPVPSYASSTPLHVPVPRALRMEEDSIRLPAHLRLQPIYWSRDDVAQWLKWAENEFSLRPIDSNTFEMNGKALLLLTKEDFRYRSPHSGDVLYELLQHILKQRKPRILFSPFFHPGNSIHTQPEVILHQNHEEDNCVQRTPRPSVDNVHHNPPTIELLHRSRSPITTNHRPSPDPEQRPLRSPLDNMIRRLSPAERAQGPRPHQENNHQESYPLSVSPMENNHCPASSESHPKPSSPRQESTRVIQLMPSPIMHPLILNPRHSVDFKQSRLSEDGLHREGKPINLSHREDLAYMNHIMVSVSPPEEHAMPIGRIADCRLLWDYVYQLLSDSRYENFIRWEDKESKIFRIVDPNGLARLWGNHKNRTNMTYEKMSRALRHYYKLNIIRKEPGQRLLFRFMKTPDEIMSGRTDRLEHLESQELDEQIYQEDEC

Sequence of ETV1 (P50549 whole entry): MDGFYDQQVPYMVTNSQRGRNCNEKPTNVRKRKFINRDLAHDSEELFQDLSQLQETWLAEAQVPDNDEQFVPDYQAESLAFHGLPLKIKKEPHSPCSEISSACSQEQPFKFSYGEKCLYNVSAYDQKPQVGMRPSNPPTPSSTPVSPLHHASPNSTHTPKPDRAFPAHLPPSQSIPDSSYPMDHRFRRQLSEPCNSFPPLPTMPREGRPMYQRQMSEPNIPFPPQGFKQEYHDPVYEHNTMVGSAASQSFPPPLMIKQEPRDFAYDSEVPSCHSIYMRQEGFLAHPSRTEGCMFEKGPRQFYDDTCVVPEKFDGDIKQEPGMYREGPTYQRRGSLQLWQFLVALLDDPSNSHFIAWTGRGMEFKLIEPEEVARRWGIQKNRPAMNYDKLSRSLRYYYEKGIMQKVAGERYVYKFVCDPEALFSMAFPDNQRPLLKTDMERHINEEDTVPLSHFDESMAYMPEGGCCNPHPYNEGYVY
Sequence of ELF4 (Q99607 whole entry): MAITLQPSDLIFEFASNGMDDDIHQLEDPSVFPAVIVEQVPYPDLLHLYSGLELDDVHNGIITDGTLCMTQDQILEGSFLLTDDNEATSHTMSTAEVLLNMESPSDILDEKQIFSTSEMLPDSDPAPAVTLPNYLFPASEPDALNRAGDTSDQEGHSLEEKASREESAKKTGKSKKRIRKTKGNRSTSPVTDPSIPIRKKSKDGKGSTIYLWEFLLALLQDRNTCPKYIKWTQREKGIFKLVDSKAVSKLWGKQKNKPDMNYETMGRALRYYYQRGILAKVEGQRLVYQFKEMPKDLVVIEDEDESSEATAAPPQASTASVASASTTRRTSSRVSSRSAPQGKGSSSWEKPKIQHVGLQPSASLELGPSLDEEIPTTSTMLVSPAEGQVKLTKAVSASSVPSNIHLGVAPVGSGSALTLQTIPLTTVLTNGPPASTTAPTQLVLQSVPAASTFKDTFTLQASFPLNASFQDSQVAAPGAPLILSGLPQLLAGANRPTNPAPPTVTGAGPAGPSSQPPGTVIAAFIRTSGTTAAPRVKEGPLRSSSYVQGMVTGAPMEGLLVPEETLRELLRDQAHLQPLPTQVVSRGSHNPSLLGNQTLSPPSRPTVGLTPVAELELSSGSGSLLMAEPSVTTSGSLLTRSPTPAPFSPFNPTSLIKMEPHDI
Sequence of HSF1 (Q00613 whole entry): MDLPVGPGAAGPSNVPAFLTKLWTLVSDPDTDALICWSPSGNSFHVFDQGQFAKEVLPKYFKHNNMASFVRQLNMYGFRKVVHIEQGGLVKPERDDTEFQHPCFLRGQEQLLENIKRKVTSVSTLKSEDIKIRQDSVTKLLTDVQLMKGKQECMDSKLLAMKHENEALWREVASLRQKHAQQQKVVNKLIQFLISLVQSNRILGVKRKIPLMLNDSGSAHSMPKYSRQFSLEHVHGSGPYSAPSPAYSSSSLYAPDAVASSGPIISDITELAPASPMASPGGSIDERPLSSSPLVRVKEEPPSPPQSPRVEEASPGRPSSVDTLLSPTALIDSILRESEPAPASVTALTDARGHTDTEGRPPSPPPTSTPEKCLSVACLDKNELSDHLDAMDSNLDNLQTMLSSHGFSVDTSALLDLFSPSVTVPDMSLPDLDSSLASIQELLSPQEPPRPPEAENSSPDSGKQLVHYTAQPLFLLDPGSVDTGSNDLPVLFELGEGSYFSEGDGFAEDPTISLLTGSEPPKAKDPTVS

Turning to TCCGTA, the binding signal is 1.43 fold enrichment (6-mer frequency, TF over GST control) in the experiment with FEV; 1.62 fold enrichment (6-mer frequency, TF over GST control) with ETV5; 1.1 fold enrichment (6-mer frequency, TF over GST control) in the experiment with HSF1; 1.56 fold enrichment (6-mer frequency, TF over GST control) with SPIC; 1.47 fold enrichment (6-mer frequency, TF over GST control) in the experiment with ELF4; 1.6 fold enrichment (6-mer frequency, TF over GST control) with ELK4. In addition, the binding signal in the experiment with ETV2 is 1.63 fold enrichment (6-mer frequency, TF over GST control); in the experiment with ELF3, 1.47 fold enrichment (6-mer frequency, TF over GST control); in the experiment with CRX, 1.21 fold enrichment (6-mer frequency, TF over GST control); with ETV1, 1.47 fold enrichment (6-mer frequency, TF over GST control); with ERF, 1.43 fold enrichment (6-mer frequency, TF over GST control); with ETV3L, 1.53 fold enrichment (6-mer frequency, TF over GST control). Further, the binding signal with ETS2 is 1.57 fold enrichment (6-mer frequency, TF over GST control); with SPDEF it was 1.79 fold enrichment (6-mer frequency, TF over GST control); with ETV7 it was 1.37 fold enrichment (6-mer frequency, TF over GST control); in the experiment with ELF5 it was 2.03 fold enrichment (6-mer frequency, TF over GST control); in the experiment with ETV3, 1.71 fold enrichment (6-mer frequency, TF over GST control); with ETV6, 1.54 fold enrichment (6-mer frequency, TF over GST control).
